Only some compounds are listed: those with a hit (about 19% of all), similar ones and a draw of the others.
DT40 TDP1 no CPT = qHTS for Inhibitors of human tyrosyl-DNA phosphodiesterase 1 (TDP1): qHTS in cells in absence of CPT; hit rate 15% among 420,000; DT40 Tdp1-/- hTDP1 cells, no CPT, ATP luminescence, 48 h; AID 686978, 2013; Potency, µM (titrated, usually from 46.2 µM), for inactives: at the top dose activity change, negative = growth inhibition, usual class: inhibitors; further: potency means the concentration at half of the fitted maximal effect; nearly all actives have a fitted effect of over 55% in size
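Stably hTDP1-transfected Tdp1-null chicken DT40 cells were treated with library compounds minus camptothecin and grown for at least 48 hr at 37 °C, after which cellular ATP was quantified by luminescence.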
DT40 TDP1 CPT = growth inhibition of DT40 Tdp1-/-;hTDP1 cells with camptothecin (screen for TDP1 inhibitors); chicken DT40 Tdp1-/-;hTDP1 cells + 20 nM CPT, ATP luminescence, 48 h; Potency, µM (series often up to 46.2 µM), inactives show top-dose activity change, negative = growth inhibition, actives largely listed as inhibitors; hit rate 12% among 420,000; AID 686979; further: potency means the concentration at half of the fitted maximal effect; nearly all actives have a fitted effect of over 55% in size
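Chicken DT40 Tdp1-/- cells stably complemented with human TDP1 were seeded at 400 cells/well in medium containing 20 nM camptothecin, exposed to pin-transferred compounds, and grown at 37 °C for at least 48 hr. Viability was read as ATP luminescence.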
HT1080-NT tox = kills 2HG-producing HT-1080-NT fibrosarcoma cells | HT-1080-NT fibrosarcoma viability, CellTiter-Glo ATP luminescence, 48 h | Potency, µM (series often up to 46.1 µM), for inactives: at the top dose activity, negative = less viability, actives largely listed as cytotoxic | hit rate 1.6% among 360,000;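 further: NT is the 2HG producing partner of a matched IDH1 knockdown line; potency means the concentration at half of the fitted maximal effect; 0% = DMSO-treated cells and -100% = media-only wells without cells; nearly all actives have a fitted effect of over 55% in size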
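Toxicity toward the 2HG-producing NT line was scored as %Activity, normalised to DMSO and no-cell wells, from CellTiter-Glo luminescence after 48 hours' treatment.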
HT1080 IDH1KD tx = toxicity to HT-1080 IDH1 knockdown cells (counter line); HT-1080 IDH1 knockdown viability, ATP luminescence, 48 h; Potency, µM (doses to about 46.1 µM), without a hit: at the top dose activity, negative = toxicity, hits mostly cytotoxic; hit rate 2% among 360,000; AID 686971;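 further: potency means the concentration at half of the fitted maximal effect; 0% = DMSO wells and -100% = cell-free medium wells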
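After a 2 h attachment period, IDH1KD HT-1080 cells took pin-transferred compound for 48 h at 37 °C; ATP-based luminescence after 10 min room-temperature reagent incubation reported viability.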
IL1B secr inh = blocks inflammasome-driven IL-1 beta release. THP-1 LPS/ATP IL-1B secretion, AlphaLISA, 16 h; active compounds read low. activity change, % at 57.5 µM. hit rate 4.7% among 360,000; in the data active means activity change below about -50%; inconclusive means mostly about -30% to -49%
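THP-1 cells pretreated 1 hr with compounds (up to 57.5 uM final), then stimulated with LPS (250 ng/mL final) plus ATP (1.25 mM final); secreted IL-1B measured by AlphaLISA after 16 hr, decreased signal indicating inhibition.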
* marks the source's active call; other numbers are inactive results; u = inconclusive; x = no result given; [ ] = dose if it differs, or a comment. Unless noted, the call rests on the fitted dose curve; in most records, active means well fitted curve in the direction sought with a large enough effect; inconclusive means small, poorly fitted or top-dose-only effect, or another doubt; inactive means no such curve, though single readings can be large; an effect the other way counts as inactive or inconclusive. Unless noted, on the % scale 0 is the no-effect control and ±100 the full control effect.

SMILES	DT40 TDP1 no CPT	DT40 TDP1 CPT	HT1080-NT tox	HT1080 IDH1KD tx	IL1B secr inh
Cc1ccc(N(Cc2ccccc2)C(=O)c2cccc(S(=O)(=O)N3CC(C)OC(C)C3)c2)cc1 (stereo not drawn)	16µM*	21µM*	-12%	-6%	-29
O=C(Nc1ccc(F)cc1)N[C@H]1CC[C@H](CCNS(=O)(=O)c2cccc(Cl)c2)O[C@@H]1CO	u	u	-3%	0%	-10
O=C(O)C(CCc1ccccc1)N1CCOCC1 (stereo not drawn)	u	-13%	-1%	-3%	-21
COc1ccc(CNC(=O)C(NS(=O)(=O)c2ccc3c(c2)CCCN3C(C)=O)C(C)C)cc1 (stereo not drawn)	u	-28%	-20%	0%	-3
O=C(O)C1Nc2ccccc2C2C=CCC12 (stereo not drawn)	-10%	u	x	x	x
Cc1ccc(C(OCC(O)CN2CCCCC2)c2ccccc2)cc1 (stereo not drawn)	23µM*	1%	-10%	0%	u
CCN(CC)C(=O)CN1C(=O)C2(OCC(C)(C)CO2)c2ccccc21	-4%	-4%	2%	12%	-7
O=C(CCCN1C(=O)/C(=C/c2cccc(Br)c2)SC1=S)Nc1cccnc1	16µM*	u	u	u	-90*
Nc1c(-c2nc(-c3ccc4c(c3)OCO4)cs2)c2ccccn2c1C(=O)c1ccccc1	u	-23%	x	x	x
COc1ccc(CCNC(=O)C(=O)NCC(c2ccco2)S(=O)(=O)c2cccs2)cc1 (stereo not drawn)	13µM*	13µM*	x	x	x
COc1ccc2oc(C(=O)OC(C)C(=O)N3CCC(C)CC3)c(C)c2c1 (stereo not drawn)	15µM*	u	-3%	-5%	-3
Fc1ccccc1NC(=S)Nc1ccc(Br)cc1	23µM*	15µM*	-4%	1%	-58*
CCOCCCNC(=O)c1cccc(OC2CCN(S(C)(=O)=O)CC2)c1	6%	1%	-3%	4%	10
Cc1cnc(C)c(-c2cccc3c2OC(CNC(=O)C2(c4ccc(Cl)cc4)CC2)C3)n1 (stereo not drawn)	21µM*	-14%[9.04 µM]	x	x	x
Cc1ccccc1CS(=O)(=O)CCC(=O)NCCCN1CCN(c2ccccc2F)CC1	u	u	-9%	-11%	-5
O=[N+]([O-])c1ccc2c(c1Nc1ccccc1Cl)=NC1(CCCCC1)N=2	-3%	-26%	4%	9%	8
CC(SC1=NCCS1)C(=O)Nc1nnc(-c2ccc(Cl)cc2)s1 (stereo not drawn)	21µM*	15µM*	11%	9%	u
O=Cc1ccc(C(=O)OCC(=O)Nc2ccc(F)cc2F)cc1	22%	17%	0%	4%	2
CC(C(=O)N1CCC(C(N)=O)CC1)N(c1ccc(Oc2ccccc2)cc1)S(C)(=O)=O (stereo not drawn)	u	u	5%	0%	0
CS(=O)(=O)CCC(C(=O)Nc1cccc(C(F)(F)F)c1)N1Cc2ccccc2C1=O (stereo not drawn)	-18%	-10%	x	x	x
Cc1ccc(N(CC(=O)N2CCN(c3ccccc3F)CC2)S(=O)(=O)c2c(C)noc2C)cc1	u	21µM*	6%	6%	-6
O=C(NCCc1ccccn1)c1cccc(S(=O)(=O)N2CCc3ccccc32)c1	u	u	-8%	-13%	11
COc1ccc2oc(C(=O)N(C)Cc3ccc4c(c3)OCCO4)c(C)c2c1	u	u	0%	-2%	-5
COc1cc(S(=O)(=O)NCc2ccncc2)ccc1Br	9.2µM*	8.2µM*	u	-16%	-11
CCCCNc1sc(S(=O)(=O)CCC)nc1S(=O)(=O)c1ccc(C)cc1	21µM*	u	x	x	x
Cc1ccc(C)c(N(C)C(=O)c2cc3c(=O)[nH]c4ccc(C)cc4c3s2)c1	4.1µM*	16µM*	-4%	6%	-3
COc1ccc(-n2nc(C(=O)NCC(=O)N3CCN(c4ccccc4F)CC3)c3ccccc3c2=O)cc1	23µM*	18µM*	0%	12%	-8

From PubChem BioAssay
